# Reference: paper PMC6212790, “How bacterial xenogeneic silencer rok distinguishes foreign from self DNA in its resident genome”
# The full ranking holds about 33,000 sequences; the median of “e-score” is about -0.037, and the highest 2% start at about 0.34. Only a selection was taken, and the highest values are over-represented in it overall.
# Molecular target: T1, GST-Rok (full length) (Bacillus subtilis subsp. subtilis str. …, UniProt O34857 1-191)
# T1 sequence: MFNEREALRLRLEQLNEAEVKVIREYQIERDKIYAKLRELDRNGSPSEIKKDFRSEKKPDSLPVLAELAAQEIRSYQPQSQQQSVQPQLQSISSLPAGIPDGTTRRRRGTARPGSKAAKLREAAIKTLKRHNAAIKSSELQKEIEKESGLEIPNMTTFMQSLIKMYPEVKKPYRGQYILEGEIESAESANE
# Assay: protein binding microarray; Rok is a gene silencer of Bacillus subtilis; high values mean tight binding
# Settings: protein: recombinant; tags: GST (pTH5325, pDEST15-Magic modified); dsDNA, one strand shown
# In short: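 Each has a 25-mer constant primer and a 35-mer variable part from a de Bruijn sequence of order 10, covering every non-palindromic 8-mer at least 32 times (palindromic 16). Preference for each 8-mer is given as a rank-based, unitless enrichment score (E-score). Its range runs from 0.5 (most favored) to −0.5 (most disfavored).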
row,Sequence,binding signal
1,TGATAGAA,0.388 E-score
2,AATATTGG,0.103 E-score
3,TAACTATA,0.341 E-score
4,GAACCTAC,0.15 E-score
5,CGTGCGGA,-0.0584 E-score
6,AGGTAGAT,0.359 E-score
7,AATCTAGA,0.349 E-score
8,CTACCAAC,0.164 E-score
9,CGATATAA,0.357 E-score
10,AGGTAATC,-0.0361 E-score
11,AACTACGT,0.306 E-score
12,GCAGTATA,0.275 E-score
13,AGGCGCTA,-0.15 E-score
14,CATTACCA,0.14 E-score
15,ACTAATTG,0.184 E-score
16,CATAATAG,0.243 E-score
17,CTAGTAAA,0.328 E-score
18,ATAATTAT,0.268 E-score
19,AAATCTCG,0.144 E-score
20,TACTAAAA,0.434 E-score
21,CGAATATA,0.321 E-score
22,GTACTGTA,0.155 E-score
23,ATCTACAC,0.348 E-score
24,AATATAGG,0.23 E-score
25,GGTAGTAC,0.339 E-score

row,Sequence,binding signal
1,AACTTCAC,-0.0432 E-score
2,CGATATAG,0.191 E-score
3,CCTAGCTA,0.107 E-score
4,ACTAATAG,0.227 E-score
5,CATTCTAG,0.259 E-score
6,CATGGAGA,0.0828 E-score
7,GATTCTGC,-0.0394 E-score
8,ACCTATGA,0.118 E-score
9,ATTAGTAA,0.314 E-score
10,AATGTAGT,0.363 E-score
11,AGAGACCT,-0.154 E-score
12,ACTTGTAT,0.236 E-score
13,AGCCCTAT,-0.0484 E-score
14,GGAAACGA,-0.156 E-score
15,CTAGATAG,0.346 E-score
16,CTCTATAA,0.0692 E-score
17,AGTAATAT,0.402 E-score
18,GCAGTAGA,0.342 E-score
19,TACATACA,0.341 E-score
20,ACTATATA,0.453 E-score
21,AGATATAG,0.151 E-score
22,AAATAATA,0.312 E-score
23,GCAAACCA,-0.161 E-score
24,ATTGGTGA,0.0777 E-score
25,CTTCGCCA,-0.129 E-score

row,Sequence,binding signal
1,AATTGTGG,-0.0645 E-score
2,AGTTTCCA,0.18 E-score
3,ATAGCTAC,0.333 E-score
4,AATGACAA,0.16 E-score
5,AACCACGT,-0.0233 E-score
6,AATTGTGT,0.149 E-score
7,CGATATAC,0.239 E-score
8,ACCATAGT,0.207 E-score
9,ATAGTTGA,0.228 E-score
10,GGATTGAC,-0.0238 E-score
11,ACTACTAA,0.386 E-score
12,CCTATCCA,-0.0329 E-score
13,CCTAATTA,0.228 E-score
14,CATAATAA,0.252 E-score
15,CAGCATTC,0.0234 E-score
16,AAAACTAG,0.334 E-score
17,AACGACCG,-0.0771 E-score
18,TCGGTAAA,0.136 E-score
19,AGGTAGGC,-0.115 E-score
20,ACGTTAGA,0.156 E-score
21,CTTTATAC,0.226 E-score
22,CACTAATG,0.154 E-score
23,CGGCCAAC,-0.111 E-score
24,GTCATCTA,0.113 E-score
25,AGGATTCA,-0.117 E-score

row,Sequence,binding signal
1,AAATGATA,0.37 E-score
2,GCAGTAGC,-0.0296 E-score
3,AGATACCG,0.12 E-score
4,AATACCTA,0.267 E-score
5,AGTAGTAG,0.349 E-score
6,ATTACTAC,0.355 E-score
7,GATTCTAA,0.134 E-score
8,ACTACAAC,0.293 E-score
9,CATTAATA,0.171 E-score
10,AGATAGTC,0.0258 E-score
11,ACGGGTTC,-0.114 E-score
12,AACTAATC,0.158 E-score
13,CGCTGAGC,-0.0254 E-score
14,GATTATAA,0.208 E-score
15,CCACTGCC,-0.199 E-score
16,TATTGAAA,0.0126 E-score
17,ATAGATAA,0.297 E-score
18,ACGGACAC,-0.126 E-score
19,TAGTTACA,0.349 E-score
20,ATATATCG,0.381 E-score
21,TACTTCTA,0.36 E-score
22,AAGTATAT,0.348 E-score
23,CGATAGTC,-0.0533 E-score
24,CAACTTTC,0.15 E-score
25,AACAACTA,0.292 E-score

row,Sequence,binding signal
1,ACCTACAA,0.265 E-score
2,CATTCTTC,0.0507 E-score
3,CATAGTTA,0.244 E-score
4,ACTAGCTA,0.347 E-score
5,AGAGTTAC,0.152 E-score
6,AACCTCAT,-0.155 E-score
7,CGTTCGGA,-0.107 E-score
8,CTCTATTC,0.00987 E-score
9,AATTTACG,0.292 E-score
10,ACAGCTCT,-0.118 E-score
11,ATACTGTC,0.0898 E-score
12,ACCATCTA,0.351 E-score
13,ATTTAGGC,-0.0308 E-score
14,CACGTATG,0.0605 E-score
15,CTCAGTTC,-0.0174 E-score
16,GCAGTTTA,0.0849 E-score
17,AGCGCTGG,-0.124 E-score
18,CAATTATG,0.175 E-score
19,CAACTACG,0.12 E-score
20,AGGTGCCA,-0.0282 E-score
21,TATCGATA,0.376 E-score
22,CTAGTAGA,0.404 E-score
23,CGTATGGA,0.128 E-score
24,CCAAAATA,0.164 E-score
25,CTCACAGA,-0.131 E-score

row,Sequence,binding signal
1,ACTATTGG,0.208 E-score
2,CTCGAGCA,-0.112 E-score
3,AGTAATAG,0.365 E-score
4,ATTGCCGG,-0.0899 E-score
5,TCGAAGCA,-0.0477 E-score
6,CGTAGTTC,0.255 E-score
7,AGTATTAA,0.29 E-score
8,CCTATAAA,0.298 E-score
9,GCGCAGAA,-0.0702 E-score
10,CTATGATA,0.172 E-score
11,CTGGTATA,0.303 E-score
12,CACCGGTA,0.056 E-score
13,ACTACTTC,0.193 E-score
14,GACAGAAC,-0.0014 E-score
15,AATCTACC,0.437 E-score
16,AGAATGTA,0.201 E-score
17,CAGTGTAA,0.192 E-score
18,GTATATAC,0.432 E-score
19,GCATATAC,0.268 E-score
20,GTAGGAAC,0.0415 E-score
21,GCCTGTAC,-0.0711 E-score
22,CAAATATG,0.194 E-score
23,GTACAACA,0.0355 E-score
24,GCTAGTGA,0.0873 E-score
25,CTATATAG,0.402 E-score

row,Sequence,binding signal
1,CTCGCGAG,-0.0252 E-score
2,AACAACAC,-0.114 E-score
3,GAACCCAA,-0.176 E-score
4,CCCGTACG,-0.101 E-score
5,CTAGATAA,0.302 E-score
6,AACTTTCG,-0.0406 E-score
7,GCTGGCAC,-0.181 E-score
8,TATATAAA,0.399 E-score
9,ACGGTCTG,-0.0535 E-score
10,AAATACTC,0.227 E-score
11,AGTCGGAC,-0.171 E-score
12,CCATGCTA,0.073 E-score
13,ACTATCTA,0.397 E-score
14,AATTAATA,0.256 E-score
15,GATGGAGA,-0.0862 E-score
16,AATAGTAA,0.325 E-score
17,AGCTATAT,0.337 E-score
18,AGAAACAA,0.253 E-score
19,AATAGATG,0.261 E-score
20,AAAACTCT,0.171 E-score
21,TAGTTATA,0.382 E-score
22,ATATAATG,0.303 E-score
